Laboratory results reported in PubChem BioAssay AID624037 (The Scripps Research Institute Molecular Screening Center, 2012).
The whole screen tested about 360,000 compounds, of which about 700 (0.19%) were called active. This excerpt belongs to a sample that is enriched for actives. Unmarked numbers belong to inactive results.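 Rule for the calls: active = activation above the run's mean over test compounds plus 3 SD (cut at about 23% in these data); inactive = the rest.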

target: Muscarinic acetylcholine receptor M5 (Homo sapiens) (UniProt P08912); assay: CHRM5 activators raising intracellular calcium – CHO-K1 cells, Fluo-8 calcium fluorescence, primary screen (AID 624037); conditions: CHO-K1 hM5 cells, at 3 µM, active compounds read high, 0% DMSO wells, 100% maximal acetylcholine response;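 note: signal is peak over basal fluorescence ratio across the kinetic read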
Sequence (P08912 whole entry, looked up): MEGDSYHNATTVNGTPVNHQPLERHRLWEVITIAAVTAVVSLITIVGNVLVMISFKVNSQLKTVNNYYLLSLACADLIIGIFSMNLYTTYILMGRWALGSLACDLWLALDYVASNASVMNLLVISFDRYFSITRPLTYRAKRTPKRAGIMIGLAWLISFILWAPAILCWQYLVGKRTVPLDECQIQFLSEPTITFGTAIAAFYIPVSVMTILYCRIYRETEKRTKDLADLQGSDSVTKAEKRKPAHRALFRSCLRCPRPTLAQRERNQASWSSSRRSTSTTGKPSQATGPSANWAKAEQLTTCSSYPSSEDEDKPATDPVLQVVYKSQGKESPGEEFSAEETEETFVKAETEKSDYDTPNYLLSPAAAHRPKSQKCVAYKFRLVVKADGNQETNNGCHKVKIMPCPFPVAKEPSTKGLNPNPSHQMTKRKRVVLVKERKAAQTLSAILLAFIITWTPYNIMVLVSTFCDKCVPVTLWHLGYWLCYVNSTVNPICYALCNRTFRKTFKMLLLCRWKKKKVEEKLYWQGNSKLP

Point of comparison: `CCCCN(C)CCNC(=O)CSCc1ccc(C)cc1`, activation -6.02%. Against it:
- COc1ccc(-n2c(C)csc2=S)cc1 — higher, -0.99%
- CCOC(=O)C1=C(CC)OC(N)=C(C#N)C1c1ccc(F)cc1F (stereo not given) — higher, -0.33%
- Cn1cc(CNC(=O)c2ccc(OC3CCN(Cc4ccccn4)CC3)cc2)cn1 — higher, -4.97%
- COc1ccc(SCCN2CCN(CC(C)C)CCC2=O)cc1 — higher, 1.8%
- O=C(COc1nc2ccccc2nc1N1CCOCC1)NCC(F)(F)F — higher, -2.71%
- Nc1nc2c(ncn2[C@@H]2O[C@H](CNCc3ccc(OCCCN4CCOCC4)cc3)[C@@H](O)[C@H]2O)c(=O)[nH]1 — higher, 0.62%
- O=[N+]([O-])c1cc(C(F)(F)F)ccc1NCCc1ccncc1 — higher, -2.99%
- O=C(/C=C/Nc1ccc(S(=O)(=O)Nc2cnc3ccccc3n2)cc1)c1cccnc1 — higher, -3.4%
- COCCN(C(=O)CCC(=O)Nc1ccccn1)C(C(=O)NCCC(C)C)c1ccc(OC)cc1 (stereo not given) — higher, -1.86%
- CCOc1ccc(C(=O)NC(=S)Nc2ccc(N3CCOCC3)c(Cl)c2)cc1[N+](=O)[O-] — higher, -0.99%
- COc1ccc(NC(=O)CN2C(=O)COc3ccc(S(=O)(=O)N4CCOCC4)cc32)c(OC)c1 — higher, 0.4%
- C[C@H]1COC(=O)[C@H](CC(=O)OC(C)(C)C)C/C=C\C[C@@H](CC(=O)N[C@H](CO)Cc2ccccc2)C(=O)N1 — higher, 0.74%
- Nc1ccn(C2CC(O)C(CO)O2)c(=O)n1 (stereo not given) — higher, 10.7%
- O=c1[nH]cnc(O)c1C(c1ccc(F)cc1)c1c(O)nc[nH]c1=O — higher, 0.85%
- Cc1occc(=O)c1OCc1c(Cl)cccc1Cl — higher, -4.28%
- Cc1occc1C(=O)NC1CCCN(Cc2ccc(CC(C)C)cc2)C1 (stereo not given) — higher, -1.97%
- Cc1c(C(=O)NCc2ccc(C#N)cc2)sc(=O)n1Cc1ccc(C(=O)N(C)C)cc1 — higher, 0.99%
- Cc1ccc(Cn2c(C)c(C(=O)NCc3ccccc3C(F)(F)F)sc2=O)cc1 — higher, -2.26%
- CCN(C(=O)COC(=O)c1cc(NS(=O)(=O)c2ccc(Cl)c([N+](=O)[O-])c2)ccc1O)C1CCCCC1 — higher, 2.95%
- CCC(CC)NC(=O)CSc1nnc(-c2c[nH]c3ccccc23)o1 — higher, -0.74%
- CC1=CC=CN2C1=NC(=O)CC2(C)C(=O)N(CC(=O)NC1CCCC1)c1ccccc1C (stereo not given) — higher, 0.83%
- COc1cc(=O)[nH]c(=O)n1C(=O)Cc1ccccc1 — higher, -1.68%
- COc1cc(C(=S)NCc2ccccc2)cc(Br)c1O — higher, -4.14%
- COc1cccc(-c2cnc3c(NC(C)=O)cc(-c4cc(F)ccc4OC)cn23)c1 — higher, -1.59%
- CCn1c(C(C)C)n[nH]c1=S — higher, 1.36%
- CCc1ccc(NC(=O)Cn2nnc(C(=O)NCc3ccc4c(c3)OCO4)c2N)cc1 — higher, -3.78%
- CCCn1nc2cc(C(=O)NCc3ccccc3)ccc2c1OCC — higher, -0.79%
- CC#CC[N+](C)(C)CCCCCC — lower, -16.5%
- CCc1ccc(NC(=O)C(C)OC(=O)/C=C/c2cccc([N+](=O)[O-])c2)cc1 (stereo not given) — higher, -0.62%
- Cc1ccc(CNC(=O)C(=O)c2cn(CC(=O)N3CCOCC3)c3ccccc23)cc1 — higher, -1.51%
- O=C1/C(=C/c2ccc3c(c2)OCO3)Oc2cc(OCC(=O)N3CC(O)C[C@H]3C(=O)O)ccc21 (stereo not given in full) — higher, 0.73%
- CCOCCCNC(=S)Nc1ccc2nc(N3CCN(CC)CC3)cc(C)c2c1 — higher, -4.11%
- Cn1cccc1C(C#N)c1ccccc1C#N (stereo not given) — higher, -3.67%
- O=C1c2ccccc2C(=O)N1CCOc1ccc(F)cc1 — higher, 11.9%
- Cc1cccc(C)c1-n1nnnc1C1(C)CCC(=O)N1CCOc1ccccc1 (stereo not given) — higher, 4.47%
- O=c1ccc(S(=O)(=O)N2CCCC2)cn1Cc1nc(-c2ccccc2)no1 — higher, -5.43%
- Cc1ccc(C)c(NC(=O)c2ccc(OC(=O)c3ccco3)cc2)c1 — higher, -2.18%

With `COc1ccc(C(=O)/C=C/Nc2ccccn2)cc1` the activation was 78% (active).
`CC(=O)Oc1ccc(Cn2c(C)c(C(=O)NCc3ccc(C#N)cc3)sc2=O)cc1` was tested, and the activation was 47.2% (active).
With `COc1cc(/C=C2/SC(=S)N(Cc3ccccc3)C2=O)cc(OC)c1O` the activation was 24.1% (active).
In the case of `Nc1c(C(=O)c2cccs2)sc2nsc(SCCN3CCCCC3)c12`, the activation is reported as 121% (active).
With `CCOc1ccc(Cn2nnc(C(=O)NCc3ccccc3)c2N)cc1` the activation was 34.7% (active).
With `CCN(CC)CCCC(C)n1c2nc(=O)[nH]c(=O)c-2nc2cc(Cl)ccc21` (stereo not given) the activation was 438% (active).
With `Cc1cccc2c1N(CCOc1ccccc1)C(=O)C2=O` the activation was 30.5% (active).
